Source: PubChem
Sampled rows, rich in hits. Any-hit rate of the full collection: about 1.7%.
hERG WT inh – blocks the wildtype human KCNH2 potassium channel; Q12809; U2OS, BacMam KCNH2, thallium flux FluxOr; hits give low values; activity change, % at 1.84 µM; 340,000 compounds, 0.37% hits;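 active = maximum activity change below -70%; inconclusive = maximum activity change between -70% and -50%; inactive = maximum activity change above -50%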
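U2OS cells were transduced with wild-type KCNH2 virus (2.03 x 10^8 / mL) for 4 h at room temperature, then cultured overnight at 37 C. Thallium flux was read with FluxOr dye. Rate constants were normalized to DMSO controls.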
USP1-UAF1 inh – USP1/UAF1 (human) deubiquitinase inhibition. O94782. recombinant USP1/UAF1, Ub-Rhodamine cleavage fluorescence. Potency, µM (titrated, usually from 57.1 µM), most hits filed as inhibitors. 390,000 compounds, 0.23% hits. AID 743255; active = well fitted inhibition curve with a large enough effect; inconclusive = small, poorly fitted or top-dose-only effect; inactive = no such curve, though single readings can be large or run the other way; note: nearly all actives have a fitted effect of over 60% in size
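USP1/UAF1 complex (1 nM) preincubated 15 min at room temperature with compound, then Ub-Rho substrate (150 nM final) added. Kinetic fluorescence at 480/540 nm over 6 reads at 60 s intervals; 50 mM HEPES pH 7.8, 0.5 mM EDTA, 0.1 mg/ml BSA, 1 mM TCEP, 0.01% Tween-20.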
Coupling enz – inhibits coupling enzyme system, counter-screen for aldolase hits; coupling enzyme system counterscreen, AmpLite Red fluorescence; activity change, negative = inhibition, % at 58.2 µM, hits read low; 290,000 compounds, 0.67% hits; in the data active = activity change below about -30%
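Counterscreen of the coupled detection system alone, without aldolase: glyceraldehyde-3-phosphate coupling enzymes plus AmpLite Red readout. Compounds at 57.5 uM final, 10 min RT preincubation, 20 min RT reaction, fluorescence 525/598 nm.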
KCNH2 3.1 block – inhibitors of human KCNH2 3.1 potassium channel isoform; U2OS KCNH2 3.1, thallium flux FluxOr; hits give low values; activity change, % (tested at about 1.8 µM); 340,000 compounds, 0.95% hits; AID 720553;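 active = maximum activity change below -70%; inconclusive = maximum activity change from -70% to -50%; inactive = maximum activity change above -50%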;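 note: thallium influx rate constant from kinetic fluorescence after stimulation buffer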
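U2OS cells transduced with KCNH2 3.1 mutant virus (1.77 x 10^8 /mL, 4 h), plated overnight at 37 C, loaded 45 min with FluxOr dye plus Red40 quencher. Thallium flux rate constant from kinetic reads after stimulation buffer, normalised to controls.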
Giardia kill – kills Giardia lamblia; Giardia lamblia trophozoite viability; activity change, % at 7.66 µM, hits read low; 340,000 compounds, 0.15% hits; in the data active = activity change below about -80%; inconclusive = between about -30% and that limit;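 note: parasites exposed to compound for two days anaerobically before the ATP read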
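Trophozoite viability was measured as ATP-dependent luminescence, read 15-30 min after reagent addition. Before that, parasites at 100 cells/well were exposed to compounds for 48 h, anaerobically, at 37 deg C.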
Each line names hits and unclear results; the compound was inactive in the other large screens.

O=c1c(CO)cc(CO)cc(CO)c1O	none
C=CCOc1ccccc1CN1CCC(Oc2cc(C(=O)NC3CC3)ccc2OC)CC1	hERG WT inh -99.4, KCNH2 3.1 block -76.9 (no result: Coupling enz)
Nc1[nH]c(=S)[nH]c(=O)c1-c1ccccc1	hERG WT inh -183
Cc1cccc(NC(=O)c2ccc(-n3cccn3)c([N+](=O)[O-])c2)c1	Coupling enz -33
CSc1ccccc1NC(=O)COC(=O)Cc1ccsc1	KCNH2 3.1 block -97 (no result: Coupling enz)
CCOc1ccccc1CN1CCNC(=O)C1CC(=O)N(C)Cc1cnccn1 (configuration not stated)	KCNH2 3.1 block -114.5
O=S(=O)(c1ccccc1S(=O)(=O)N1CCCCC1)N1CCCCC1	none
CC(CNC(=O)c1ccc2nc(CCc3ccccc3)oc2c1)c1ccccc1 (configuration not stated)	none (no result: hERG WT inh, Coupling enz, KCNH2 3.1 block, Giardia kill)
COC(=O)c1nnn(-c2ccc(Cl)c(Cl)c2)c1C(=O)OC	none
O=C1c2ccccc2C(=O)N1/N=C/c1ccc(O)c(O)c1O	USP1-UAF1 inh inconclusive, Coupling enz -67.6
NCCCCCc1cnc[nH]1	none (no result: hERG WT inh, USP1-UAF1 inh, KCNH2 3.1 block, Giardia kill)
O=C(Nc1ccnn1C1CCN(CCCC2CCCC2)CC1)c1ccccc1	hERG WT inh inconclusive
CCOc1cc(C2NC(=O)c3c(sc4c3CCN(C)C4)N2)ccc1OC(=O)c1ccccc1Cl (configuration not stated)	none (no result: hERG WT inh, Coupling enz, KCNH2 3.1 block, Giardia kill)
Clc1ccc(C2[C@H]3CN(CC4CCCCC4)[C@H](c4ccccc4)C34CC2(c2ccccc2)C4)cn1 (some centres not stated)	USP1-UAF1 inh inconclusive, KCNH2 3.1 block -209.6
Cc1ccc(NC(=O)c2nc(-c3ccncc3)no2)c(Cl)c1	none (no result: hERG WT inh, Coupling enz, KCNH2 3.1 block, Giardia kill)
FC(F)(F)c1nc2nc(Cl)c(Cl)nc2[nH]1	KCNH2 3.1 block -71 (no result: Coupling enz, Giardia kill)
Cc1cccc(Cn2c(N3CCN(CCO)CC3)nc3c2c(=O)[nH]c(=O)n3C)c1	none
COc1ccc(OCC(O)CN2CCN(c3ccc(Cl)cc3)CC2)cc1 (configuration not stated)	KCNH2 3.1 block -84
COC(=O)[C@H]1C[C@@]2(O)CN(S(=O)(=O)c3ccc(C)cc3)C[C@@]2(OC(=O)NC2CC2)C[C@H]1C(=O)OC	none (no result: Coupling enz, Giardia kill)
COc1ccc(CCNC(=O)CSc2nc(O)cc(=O)[nH]2)cc1OC	KCNH2 3.1 block -80
COc1ccc2c(c1)c1c(c(=O)n(-c3ccc(F)c(Cl)c3)c(=O)n1CC(=O)N1CCCC1)n2C	none (no result: hERG WT inh, Coupling enz, KCNH2 3.1 block, Giardia kill)
NC(N)=NCCC[C@H](NC(=O)c1ccccc1)C(=O)Nc1ccc([N+](=O)[O-])cc1	none (no result: hERG WT inh, USP1-UAF1 inh, KCNH2 3.1 block, Giardia kill)
O=C(Nc1nnc(SCC(=O)N2CCCCC2)s1)c1ccc(F)cc1F	hERG WT inh -152
COc1cccc(OCC(O)CN2CCC(Cc3ccccc3)CC2)c1 (configuration not stated)	none
CC(C)(C)NC(=O)Cn1c(SCC(N)=O)nc2ccccc21	KCNH2 3.1 block -89
CCCCNC(=O)c1c(O)c2cccc3c2n(c1=O)CCC3	none
CCc1nnc(NC(=O)c2cc(-c3ccco3)nc3ccccc23)s1	none
O=C(Nc1cc(Cl)ccc1O)c1cc2nc(-c3ccc4c(c3)OCO4)cc(C(F)(F)F)n2n1	none (no result: hERG WT inh, Coupling enz, KCNH2 3.1 block, Giardia kill)
CC(=O)C1=C(C)OC2(O)c3ccccc3C(=O)C12O (configuration not stated)	USP1-UAF1 inh 8.9µM
CN(c1ccccc1)S(=O)(=O)c1ccc(NC(=O)c2cc(=O)c3ccccc3o2)cc1	none (no result: hERG WT inh, Coupling enz, KCNH2 3.1 block, Giardia kill)
CCOc1ccc(OCC(O)CN2CCc3ccccc3C2)cc1 (configuration not stated)	KCNH2 3.1 block inconclusive
CC(C)CC1C(=O)N(Cc2cn(CCC3OCCCO3)nn2)CCS(=O)(=O)N1Cc1ccc(-c2ccncc2)cc1 (configuration not stated)	hERG WT inh -139, KCNH2 3.1 block -157 (no result: Coupling enz, Giardia kill)
COc1ccc([C@]23Cc4ccccc4C(O2)C2=C(O3)C(=O)c3ccccc3C2=O)cc1	none (no result: hERG WT inh, USP1-UAF1 inh, KCNH2 3.1 block, Giardia kill)
CC(C)(C)c1ccc(NC(=O)N2CCN(c3ccc([N+](=O)[O-])cn3)CC2)cc1	KCNH2 3.1 block -103
NCCc1cnc(-c2cccc(C(F)(F)F)c2)[nH]1	none (no result: hERG WT inh, USP1-UAF1 inh, KCNH2 3.1 block, Giardia kill)
CC(NC(=O)CSc1ncccn1)c1ccc2c(c1)OCO2 (configuration not stated)	none (no result: Coupling enz)
Cc1ccccc1C(=O)Nc1ccnn1C1CCN(CCCc2ccccc2)CC1	hERG WT inh -139, KCNH2 3.1 block -106, Giardia kill inconclusive (no result: Coupling enz)
CC1CCC/C(=C\Nc2ccc(O)cc2)C1=O (configuration not stated)	Coupling enz -38
